Measured values taken from PubChem BioAssay AID588689 (Southern Research Specialized Biocontainment Screening …, 2011).
Among all 340,000 compounds or so, about 1,000 (0.29%) were called active. Cut-off read from the data, not from the text of the source: inconclusive = inhibition above about 29% without an active follow-up result; inactive = below that. The list is a sample of the results. Results with a measured potency or affinity are listed apart.

Target: Genome polyprotein (Dengue virus type 2 (strain 16681-PDK53)) (UniProt P29991)
Assay: flavivirus cap methylation enzyme inhibition – biochemical, confirmation dose response, primary screen (AID 588689)
Settings: Dengue-2 NS5 methyltransferase capping enzyme assay, at 25 µM, stronger effect = higher value
[1] = measured here: pilot screen replicate inhibition

COc1ccc(S(=O)(=O)NC2CCCC2)cc1C(N)=O
inhibition: -1.94% (inactive)

O=c1cc(O)c2ccc(O)cc2o1
inhibition: 0% (inactive)

[O-][n+]1c2ccccc2[n+]([O-])c2cc(O)ccc21
inhibition: 37.8% (inactive)

COc1ccc(C(=O)OCCNC(=O)c2ccncc2)cc1OC
inhibition: -5.77% (inactive)

CCOC(=O)c1ccccc1NC(=O)c1n[nH]c(=O)c2ccccc12
inhibition: 0% (inactive)

COc1cccc(N2CCN(C(=O)c3c(C)nn(-c4ccccc4)c3C)CC2)c1
inhibition: -1.48% (inactive)

COc1ccc(C(=O)NC2CCCc3c2cnn3-c2ccc(C)c(C)c2)c(OC)c1OC (stereo not given)
inhibition: -2.67% (inactive)

CC1=NN(c2ccccc2)C(=O)C1C(=S)SC1CC(=O)NC1=O (stereo not given)
inhibition: 26.3% (inactive)

O=C1CC(Sc2ncccc2C(=O)O)C(=O)N1 (stereo not given)
inhibition: 6.1% (inactive)

O=C(COC(=O)c1ccc(Br)o1)NC1CCCc2ccccc21 (stereo not given)
inhibition: -3.71% (inactive)

CC(C)NS(=O)(=O)c1ccc(OCC(=O)NCc2ccco2)cc1
inhibition: -2.21% (inactive)

Cc1ccc2nc(C)c(C(=O)N/N=C/c3ccccc3[N+](=O)[O-])cc2c1
inhibition: -1.3% (inactive)

Cc1nc2ccc([N+](=O)[O-])cc2nc1C
inhibition: -4.51% (inactive)

O=c1c2c([N+](=O)[O-])cc([N+](=O)[O-])cc2nc2ccccn12
inhibition: 0% (inactive)

O=[N+]([O-])c1cnc2ccccc2c1
inhibition: 3.89% (inactive)

COc1cc(Cl)cc(NC(=O)CCN2CCN(C)CC2)c1
inhibition: -1.61% (inactive)

O=C(NCCc1cccnc1)C1CCC(=O)N(CCc2cccc(F)c2)C1 (stereo not given)
inhibition: -9.31% (inactive)

Cc1ccccc1C(=O)Nc1c2c(nn1C(C)(C)C)CS(=O)(=O)C2
inhibition: -5.2% (inactive)

C=C1C(=O)O[C@H]2C[C@H]1[C@@H](OC(C)=O)C/C(C)=C/CC/C(C)=C\CC[C@]2(C)O
inhibition: -22.5% (inactive) | inhibition [1]: -2.46%

CC(=O)C12CCCCC1CC1C3CC(C)C4(O)CC(=O)CCC4(C)C3CCC12C (stereo not given)
inhibition: -1.3% (inactive)

O=C(c1ccccc1NS(=O)(=O)c1ccccc1[N+](=O)[O-])N1CCOCC1
inhibition: -3.61% (inactive)

O=C(c1ccccc1NS(=O)(=O)c1ccccc1[N+](=O)[O-])N1CCCC1
inhibition: 5.25% (inactive)

O=Cc1ccc(-c2cccc(C(=O)O)c2)o1
inhibition: 0.72% (inactive)

O=C1NN(c2ccccc2)C(=O)/C1=C/c1ccc(Sc2cccc3ccccc23)o1
inhibition: -6.2% (inactive)

O=C1NN(c2ccccc2)C(=O)/C1=C\c1ccc(-c2cc([N+](=O)[O-])ccc2O)o1
inhibition: -10.2% (inactive)

O=C1NN(c2ccccc2)C(=O)/C1=C/c1ccc(Sc2ccc(Cl)cc2)o1
inhibition: 29.5% (inactive)

CCc1cc(=O)oc2c3c(cc(OCC(=O)NCCCC(=O)O)c12)OC(C)(C)CC3
inhibition: -5.29% (inactive)

Cc1cc(C)n2nc(SCC(=O)N3CCCCC3C)nc2n1 (stereo not given)
inhibition: 3.69% (inactive)

CCC1(C2=CCCCC2)C(=O)NC(=O)N=C1N (stereo not given)
inhibition: 1.17% (inactive)

C[C@H](NC(=O)c1nc[nH]c1C(=O)NCCCCCN)C(=O)OCc1ccccc1
inhibition: 1.59% (inactive)

O=C(COC(=O)c1ccc(-c2cnc3ccccc3n2)cc1)c1ccccc1
inhibition: 5.84% (inactive)

Nc1cccc2nsnc12
inhibition: 12.4% (inactive)

COc1ccc(-n2nc3cc(N)c(Br)cc3n2)cc1
inhibition: 2.38% (inactive)

CCOC(=O)C1C(C(=O)Nc2cccc(C(F)(F)F)c2)C1C(=O)NC(C)C (stereo not given)
inhibition: -1.46% (inactive)

O=C(Nc1c[nH]c(=O)[nH]c1=O)c1cccc([N+](=O)[O-])c1
inhibition: -9.65% (inactive)

COC(=O)c1sc(-c2ccc(Cl)cc2)cc1NC(=O)c1ccccc1C(=O)O
inhibition: 15.7% (inactive)

COC(=O)c1sc(-c2ccc(C(C)(C)C)cc2)cc1NC(=O)CSCC(=O)O
inhibition: 3.13% (inactive)

COC(=O)c1sc(-c2ccc(Cl)cc2)cc1NC(=O)/C=C/C(=O)O
inhibition: 16.1% (inactive)

COC(=O)c1sc(-c2ccccc2)cc1NC(=O)c1ccccc1
inhibition: -1.45% (inactive)

OCC(CO)(CO)n1cnnn1
inhibition: -8.59% (inactive)

Cc1ccnc(N/C=C(/NC(=O)c2ccccc2)C(=O)N/N=C\c2ccc(Cl)cc2)n1
inhibition: -3.09% (inactive)

O=C(COC(=O)c1ccc2c(c1)S(=O)(=O)N=C1CCCCCN12)NCc1cccs1
inhibition: -3.45% (inactive)

CCOC(=O)C1CCCN(S(=O)(=O)c2cc(OCC(N)=O)c(C)cc2Cl)C1 (stereo not given)
inhibition: -5.68% (inactive)

CC(C)c1ccc(S(=O)(=O)c2nnn3c2nc(N2CCCCC2)c2ccccc23)cc1
inhibition: 1.47% (inactive)

CC(C)c1ccc(S(=O)(=O)c2nnn3c2nc(NCC2CCCO2)c2ccccc23)cc1 (stereo not given)
inhibition: 0% (inactive)

O=C(/C=C/c1ccco1)Nc1ccc2c(c1)OCCO2
inhibition: -4.48% (inactive)

COC(=O)c1c(-c2ccccc2)csc1NC(=O)C1CC=CCC1C(=O)O (stereo not given)
inhibition: -4.1% (inactive)

COC(=O)c1c(-c2ccc(C)cc2)csc1NC(=O)C1CC=CCC1C(=O)O (stereo not given)
inhibition: 0% (inactive)

CCOC(=O)c1c(-c2ccc(F)cc2)csc1NC(=O)C1CC=CCC1C(=O)O (stereo not given)
inhibition: 9.56% (inactive)

CCOC(=O)c1c(-c2ccc(C)cc2)csc1NC(=O)C1CC=CCC1C(=O)O (stereo not given)
inhibition: 14.8% (inactive)

O=C(NC(=S)Nc1ccccc1Br)C1CC1
inhibition: 7.22% (inactive)

Cc1nc2cc(N3CCCCC3)c(NC(=O)c3cccnc3)cc2c(=O)n1Cc1ccccc1
inhibition: -0.81% (inactive)

Nn1c(SCC(=O)Nc2ccc(F)c(F)c2)nnc1C1CCCCC1
inhibition: -4.85% (inactive)

COC(=O)CSc1nnc(-c2ccc(S(=O)(=O)N3CCCC3)cc2)o1
inhibition: -3.25% (inactive)

Nc1nc2c(nc(SCc3ccccc3Br)n2[C@@H]2O[C@H](CO)[C@@H](O)[C@H]2O)c(=O)[nH]1
inhibition: -5.87% (inactive)

CCOc1ccc(NC(=S)N(CCc2c(C)[nH]c3ccc(C)cc23)Cc2ccncc2)cc1
inhibition: -0.7% (inactive)

O=C(CSc1nnc(-c2ccc(Cl)cc2)n1-c1ccccc1)N/N=C/c1ccccc1C(=O)O
inhibition: -3.12% (inactive)

COc1ccc([C@H]2N[C@]3(CCCN(Cc4ccc(Cl)cc4)C3=O)[C@H]3C(=O)N(Cc4ccccc4)C(=O)[C@@H]23)cc1
inhibition: -3.98% (inactive)

CCOC(=O)c1c(NCc2ccc3c(c2)OCO3)c2ccccc2[nH]c1=O
inhibition: -4.02% (inactive)

O=S(=O)(Nc1nccs1)c1cc(Cl)ccc1Cl
inhibition: -13.7% (inactive)

O=S(=O)(Nc1nc(-c2ccccc2)cs1)c1cc(Cl)ccc1Cl
inhibition: 28.3% (inactive)

S=C(Nc1ccc(Nc2ccccc2)cc1)Nc1ccccn1
inhibition: -0.82% (inactive)

COc1ccc(-c2cc(=O)c3ccccc3n2C)cc1
inhibition: -9.65% (inactive)

COc1ccc(N2C(=O)C(Cl)=C(Nc3ccccc3OC)C2=O)cc1
inhibition: 1.45% (inactive)

CCOc1ccc(N2C(=O)C(Cl)=C(Nc3ccccc3O)C2=O)cc1
inhibition: 31% (inactive)

Cc1cccc(/C=N/n2c(C)cc(C)c(C#N)c2=O)c1
inhibition: -3.26% (inactive)

O=C(O)c1cccc(-n2cccc2C=C2C(=O)c3ccccc3C2=O)c1
inhibition: 12.5% (inactive)

O=Cc1cccn1-c1ccc(O)cc1
inhibition: -5.89% (inactive)

O=C1C(=Cc2cccn2-c2ccccc2)C(=O)c2ccccc21
inhibition: 5.2% (inactive)

O=C1NC(=S)N/C1=C/c1cccn1-c1ccc([N+](=O)[O-])cc1
inhibition: 0% (inactive)

CCC(OC(=O)CNS(=O)(=O)c1ccccc1)C(=O)c1ccccc1 (stereo not given)
inhibition: 5.35% (inactive)

COc1ccc2c(c1OC)C(=O)N1C(C(=O)O)Cc3c([nH]c4ccccc34)C21 (stereo not given)
inhibition: -3.23% (inactive)

CCOc1cc(NC(=S)NCCCN2CCOCC2)c(OCC)cc1NC(=O)c1cccc(C)c1
inhibition: 3.64% (inactive)

O=S(=O)(CCSc1ccc(C(F)(F)F)cn1)c1ccccc1
inhibition: -9.27% (inactive)

O=C(NCc1ccco1)c1ccc(CS(=O)Cc2cccc(Cl)c2)o1 (stereo not given)
inhibition: 2.71% (inactive)

NNc1nc(-c2ccccc2)c2cc(Cl)ccc2n1
inhibition: 4.62% (inactive)

COCCN(CC(=O)Nc1cccc(C)c1C)C(=O)C1(c2ccc(Cl)cc2)CCC1
inhibition: -0.37% (inactive)

Cc1ccc(C2C3=C(CCCC3=O)Nc3[nH]c(=S)[nH]c(=O)c32)cc1 (stereo not given)
inhibition: -5.01% (inactive) | inhibition [1]: -6.68%

O=C1CCCC2=C1C(c1ccc(Br)cc1)c1c([nH]c(=S)[nH]c1=O)N2 (stereo not given)
inhibition: 15.2% (inactive)

O=c1cc(CCc2ccccc2)oc2cccc(O)c12
inhibition: -3.62% (inactive)

CC(C)(C)C(=O)CN1C(=O)NC2(CCc3ccccc32)C1=O (stereo not given)
inhibition: -0.65% (inactive)

COc1cccc(-c2nc(CS(=O)(=O)CC(=O)N3CCc4ccccc4C3)c(C)o2)c1
inhibition: 6.54% (inactive)

CNc1ccccc1C(=O)OC
inhibition: 2.17% (inactive)

COc1cccc(C(C2=C(O)CC(C)(C)CC2=O)C2C(=O)CC(C)(C)CC2=O)c1 (stereo not given)
inhibition: -1.95% (inactive)

CC1(C)CC(=O)C(C(C2=C(O)CC(C)(C)CC2=O)c2ccco2)C(=O)C1 (stereo not given)
inhibition: -52.5% (inactive)

CC1(C)CC(=O)C(C(C2=C(O)CC(C)(C)CC2=O)c2cccc(O)c2)C(=O)C1 (stereo not given)
inhibition: 0.68% (inactive) | inhibition [1]: -19.3%

CC1(C)CC(=O)C(C(c2ccncc2)C2C(=O)CC(C)(C)CC2=O)C(=O)C1
inhibition: 5.41% (inactive)

CC1(C)CC(=O)C(C(C#Cc2ccccc2)C2=C(O)CC(C)(C)CC2=O)=C(O)C1
inhibition: -2.82% (inactive)

CC1(C)CC(=O)C(N=Nc2ccc(OC(F)F)cc2)=C(O)C1
inhibition: 10.8% (inactive)

CC1(C)CC(=O)C(C(c2ccco2)C2C(=O)CC(C)(C)CC2=O)C(=O)C1
inhibition: 37.4% (inactive) | inhibition [1]: 17.1%

CC1(C)CC(=O)C(Br)=C(O)C1
inhibition: -10.3% (inactive)
